Results as given in PubChem BioAssay AID1159580 (chemical genetic matrix, 2015).
The whole screen tested about 5,500 compounds, of which about 2,000 (36%) were called active. Inconclusive results (about 18%) are left out. Cut-off read from the data, not from the text of the source: active = normalized growth mostly below about 0.91 (no sharp cut-off); inconclusive = no clear call, values can overlap the other calls; inactive = mostly above about 0.92. The list shows a part of the results.

Experiment: chemical genetic growth profiling, strain panel (AID 1159580);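 note: tested at 20 µM; growth read once vehicle control cultures reached saturation at 30 °C; 1 = growth at the plate median or of vehicle wells; lower values mean less growth of the strain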
Conditions: growth OD

Measured: normalized growth

Fc1ccc(C(c2ccccc2)(c2ccccc2F)n2ccnc2)cc1 (stereo unspecified)
inactive: S. cerevisiae deletion strains, locus YOL012C, strain htz1 0.208
active: S. cerevisiae deletion strains, locus YAL013W, strain DEP1, hits give low values 0.0872 | S. cerevisiae deletion strains, locus YBR021W, strain FUR4, hits give low values 0.19 | S. cerevisiae deletion strains, locus YBR229C, strain ROT2, hits give low values 0.0785 | S. cerevisiae deletion strains, locus YCL029C, strain bik1, hits give low values 0.0815 | S. cerevisiae deletion strains, locus YDL035C, strain GPR1, hits give low values 0.0631 | S. cerevisiae deletion strains, locus YDL074C, strain BRE1, hits give low values 0.147 | S. cerevisiae deletion strains, locus YDL101C, strain DUN1, hits give low values 0.0698 | S. cerevisiae deletion strains, locus YDL134C, strain PPH21, hits give low values 0.0588 | S. cerevisiae deletion strains, locus YDL185W, strain tfp1, hits give low values 0.0581 | S. cerevisiae deletion strains, locus YDL192W, strain arf1, hits give low values 0.0867 | S. cerevisiae deletion strains, locus YDR101C, strain arx1, hits give low values 0.0775 | S. cerevisiae deletion strains, locus YDR150W, strain NUM1, hits give low values 0.0798 | S. cerevisiae deletion strains, locus YDR162C, strain NBP2, hits give low values 0.0536 | S. cerevisiae deletion strains, locus YDR318W, strain mcm21, hits give low values 0.082 | S. cerevisiae deletion strains, locus YDR388W, hits give low values 0.0787 | S. cerevisiae deletion strains, locus YDR502C, strain sam2, hits give low values 0.079 | S. cerevisiae deletion strains, locus YEL061C, strain CIN8, hits give low values 0.063 | S. cerevisiae deletion strains, locus YER110C, hits give low values 0.112 | S. cerevisiae deletion strains, locus YER155C, strain BEM2, hits give low values 0.097 | S. cerevisiae deletion strains, locus YER167W, strain BCK2, hits give low values 0.0563 | S. cerevisiae deletion strains, locus YGL078C, strain dbp3, hits give low values 0.111 | S. cerevisiae deletion strains, locus YGL086W, strain mad1, hits give low values 0.0673 | S. cerevisiae deletion strains, locus YGL248W, strain PDE1, hits give low values 0.0531 | S. cerevisiae deletion strains, locus YGR078C, strain PAC10, hits give low values 0.0703 | S. cerevisiae deletion strains, locus YGR135W, strain pre9, hits give low values 0.0937 | S. cerevisiae deletion strains, locus YGR229C, strain SMI1, hits give low values 0.0699 | S. cerevisiae deletion strains, locus YGR252W, strain gcn5, hits give low values 0.179 | S. cerevisiae deletion strains, locus YHR030C, strain SLT2, hits give low values 0.0565 | S. cerevisiae deletion strains, locus YHR079C, strain IRE1 (second series), hits give low values 0.0811 | S. cerevisiae deletion strains, locus YHR094C, strain hxt1, hits give low values 0.0819 | S. cerevisiae deletion strains, locus YHR129C, strain ARP1, hits give low values 0.0647 | S. cerevisiae deletion strains, locus YHR200W, strain rpn10, hits give low values 0.101 | S. cerevisiae deletion strains, locus YIL066C, strain RNR3, hits give low values 0.054 | S. cerevisiae deletion strains, locus YIL073C, strain SPO22, hits give low values 0.128 | S. cerevisiae deletion strains, locus YIL125W, strain kgd1, hits give low values 0.14 | S. cerevisiae deletion strains, locus YIR030C, strain dcg1, hits give low values 0.0795 | S. cerevisiae deletion strains, locus YJL095W, strain BCK1, hits give low values 0.0549 | S. cerevisiae deletion strains, locus YJL134W, strain LCB3, hits give low values 0.0651 | S. cerevisiae deletion strains, locus YJL168C, strain set2, hits give low values 0.0832 | S. cerevisiae deletion strains, locus YJL187C, strain SWE1 (second series), hits give low values 0.0603 | S. cerevisiae deletion strains, locus YJR043C, strain POL32, hits give low values 0.0763 | S. cerevisiae deletion strains, locus YJR075W, strain HOC1, hits give low values 0.0813 | S. cerevisiae deletion strains, locus YKL009W, strain mrt4, hits give low values 0.4 | S. cerevisiae deletion strains, locus YKL068W, hits give low values 0.178 | S. cerevisiae deletion strains, locus YKL085W, strain MDH1 (second series), hits give low values 0.126 | S. cerevisiae deletion strains, locus YKL085W, strain MDH1, hits give low values 0.126 | S. cerevisiae deletion strains, locus YKL190W, strain CNB1, hits give low values 0.0509 | S. cerevisiae deletion strains, locus YKR001C, strain vps1, hits give low values 0.0897 | S. cerevisiae deletion strains, locus YLR039C, strain RIC1, hits give low values 0.191 | S. cerevisiae deletion strains, locus YLR058C, strain SHM2, hits give low values 0.0587 | S. cerevisiae deletion strains, locus YLR102C, strain apc9, hits give low values 0.0876 | S. cerevisiae deletion strains, locus YLR262C, strain YPT6, hits give low values 0.23 | S. cerevisiae deletion strains, locus YLR268W, strain sec22, hits give low values 0.0794 | S. cerevisiae deletion strains, locus YLR330W, strain CHS5, hits give low values 0.0657 | S. cerevisiae deletion strains, locus YLR342W, strain FKS1 (second series), hits give low values 0.0856 | S. cerevisiae deletion strains, locus YLR371W, strain rom2, hits give low values 0.0813 | S. cerevisiae deletion strains, locus YLR418C, strain cdc73, hits give low values 0.127 | S. cerevisiae deletion strains, locus YML016C, strain PPZ1, hits give low values 0.0591 | S. cerevisiae deletion strains, locus YML032C, strain rad52, hits give low values 0.104 | S. cerevisiae deletion strains, locus YML124C, strain tub3, hits give low values 0.0796 | S. cerevisiae deletion strains, locus YMR078C, strain ctf18, hits give low values 0.101 | S. cerevisiae deletion strains, locus YMR223W, strain ubp8, hits give low values 0.0885 | S. cerevisiae deletion strains, locus YMR263W, strain SAP30, hits give low values 0.108 | S. cerevisiae deletion strains, locus YMR307W, strain GAS1, hits give low values 0.129 | S. cerevisiae deletion strains, locus YNL067W, strain RPL9B, hits give low values 0.0623 | S. cerevisiae deletion strains, locus YNL128W, strain TEP1, hits give low values 0.0794 | S. cerevisiae deletion strains, locus YNL153C, strain GIM3, hits give low values 0.0592 | S. cerevisiae deletion strains, locus YNL233W, strain BNI4, hits give low values 0.0673 | S. cerevisiae deletion strains, locus YNL250W, strain rad50, hits give low values 0.133 | S. cerevisiae deletion strains, locus YNL271C, strain bni1, hits give low values 0.114 | S. cerevisiae deletion strains, locus YNL298W, strain CLA4, hits give low values 0.0847 | S. cerevisiae deletion strains, locus YNL307C, strain MCK1, hits give low values 0.0726 | S. cerevisiae deletion strains, locus YNL322C, strain KRE1, hits give low values 0.0639 | S. cerevisiae deletion strains, locus YNR052C, strain pop2, hits give low values 0.0915 | S. cerevisiae deletion strains, locus YOL006C, strain TOP1, hits give low values 0.104 | S. cerevisiae deletion strains, locus YOL147C, strain pex11, hits give low values 0.0687 | S. cerevisiae deletion strains, locus YOR061W, strain CKA2, hits give low values 0.077 | S. cerevisiae deletion strains, locus YOR069W, strain VPS5, hits give low values 0.0662 | S. cerevisiae deletion strains, locus YOR136W, strain idh2, hits give low values 0.0938 | S. cerevisiae deletion strains, locus YOR144C, strain elg1, hits give low values 0.076 | S. cerevisiae deletion strains, locus YOR184W, strain ser1, hits give low values 0.094 | S. cerevisiae deletion strains, locus YOR316C, strain cot1, hits give low values 0.0765 | S. cerevisiae deletion strains, locus YPL055C, strain LGE1, hits give low values 0.0913 | S. cerevisiae deletion strains, locus YPL241C, strain CIN2, hits give low values 0.0643 | S. cerevisiae deletion strains, locus YPR119W, strain clb2, hits give low values 0.0897 | S. cerevisiae deletion strains, locus YPR141C, strain kar3, hits give low values 0.24 | S. cerevisiae deletion strains, locus YPR163C, strain tif3, hits give low values 0.0819 | S. cerevisiae deletion strains, locus YPR167C, strain met16, hits give low values 0.0807 | S. cerevisiae deletion strains, strain wtn01, hits give low values 0.1 | S. cerevisiae strains, strain wild type, hits give low values 0.0558
